Only some compounds are listed: those with a hit (about 1.6% of all), similar ones and a draw of the others.
PLK1 PBD inh = Plk1 (human) PBD binding inhibition. Plk1 PBD phosphopeptide binding, fluorescence polarization. actives 0.13% (n = 97,000). inhibition, %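 (tested at about 20 µM)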. P53350; in the data active means inhibition above about 34%, passing the limit was not always enough
PLK1 inh = PLK1 (human) kinase inhibition. P53350. recombinant PLK1 kinase, TR-FRET peptide phosphorylation. inhibition, % at 10 µM. actives 0.53% (n = 97,000). AID 619;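 active means inhibition of 50% or more in the single-concentration screen; inactive means inhibition below 50%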
sEH activator = activators of human soluble epoxide hydrolase | purified human sEH enzymatic activity, activator screen | activation, % at 2 µM | actives 0.04% (n = 91,000) | AID 717; in the data active means activation above about 37%
sEH inh = soluble epoxide hydrolase (human) inhibition; inhibition, % at 2 µM; actives 0.34% (n = 91,000); AID 707; P34913; recombinant human sEH enzymatic activity assay; in the data active means inhibition above about 80%
PTK2B oligo ant = antagonists of human Pyk2 oligomerization. Q293 cells, Pyk2 FERM NanoBiT luminescence; hits give low values. z-score (the deposit names both 25 µM and 10 µM). actives 0.83% (n = 99,000);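 active means Z-score of -3 or lower, scaled per plate to the spread of control and sample wells; inactive means z-score above -3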;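 further: negative z-score means lost luminescence so less FERM oligomerization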
Redox H2O2 DR = redox cycling H2O2 generation counter-screen for Plk1 PBD. shares compounds with PLK1 PBD inh. DTT. EC50, µM. 120 tested, under 10 active. AID 876; call rule not given here
Large screens that a line does not name were inactive (follow-up assays come after a bar, where shown).

O=C(CN1C(=O)COc2ccccc21)NCc1ccc(C(=O)O)cc1	PLK1 PBD inh 50.5 (no result: sEH activator, sEH inh) | Redox H2O2 DR inactive
CCOc1ccc(-n2c(SCC(=O)Nc3cc(C)on3)nnc2-c2c[nH]c3ccccc23)cc1	none
O=C(Nc1ccccn1)C1CCN(S(=O)(=O)c2cccc3nonc23)CC1	PLK1 PBD inh 36.2 | Redox H2O2 DR inactive
C/C(=C\C(=O)Nc1cc(C)on1)c1ccccc1	PLK1 PBD inh 39.9 | Redox H2O2 DR inactive
CCOCCCNC(=O)CCCOc1ccccc1	PLK1 PBD inh 42.7 | Redox H2O2 DR inactive
CCOc1ccc(NC(=O)N2CCC(C(=O)c3ccc(F)cc3)CC2)cc1	none
Clc1cccc(-c2cc3nc4c(c(N5CCOCC5)n3n2)CCCC4)c1	none (no result: PLK1 PBD inh, PLK1 inh, sEH activator, sEH inh)

Screening data: PubChem, several laboratories
